Source: PubChem BioAssay (NCATS)
Results filed as inconclusive are left out. Where a call stands in place of a potency, no number is given. Calls of active or inactive are those of the source. Unless noted, calls come from the whole dose curve.

How the values were obtained:
[1] = Primary qHTS for Huh7 cytotoxicity: counterscreen for inhibitors of MERS-S pseudotyped particle cell entry (AID 1479147); details: outcome: dose series up to 57.1 µM unless noted
[2] = Primary qHTS for Vero E6 cytotoxicity: counterscreen for inhibitors of SARS-S pseudo-typed particle cell entry (AID 1479150); details: outcome: dose series up to 57.1 µM unless noted
[3] = Primary qHTS for inhibitors of MERS-S pseudo-typed particle cell entry (AID 1479149); details: outcome: dose series up to 57.1 µM unless noted; note: nearly all actives have a fitted effect of over 60% in size; note: potency is the fitted concentration of half-maximal effect
[4] = Cytotoxicity counterscreen for inhibitors of SARS-CoV-2 cell entry (AID 1645845); details: outcome: dose series up to 57.1 µM unless noted; note: nearly all actives have a fitted effect of over 50% in size
Method in brief: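 48 h compound treatment (after 1 h preincubation), HEK293-ACE2 cells, 37 C/5% CO2; ATP luminescence endpoint; normalized to cell wells and media blanks.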

[5] = KB-8-5-11 P-gp reporter qHTS against the NCATS DSHEA and TCM libraries (AID 1919977; active = well fitted curve in the direction sought with a large enough effect; an effect the other way counts as inactive or inconclusive)
Method in brief: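 P-gp-overexpressing KB-8-5-11 cells were screened in colchicine-free medium at 500 cells/well, as a titration series. Cells were exposed for 72 h at 37C. Viability was read by CellTiter-Glo luminescence after 30 min at room temperature.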

[6] = molecular target: Glutathione peroxidase 1 (Homo sapiens) (UniProt P07203); test: Primary qHTS Assay for Inhibitors of Recombinant Selenoprotein Glutathione Peroxidase 1 (GPX1) (AID 1845191; active = well fitted curve in the direction sought with a large enough effect; an effect the other way counts as inactive or inconclusive; note: nearly all actives have a fitted effect of over 65% in size)
Chain of Glutathione peroxidase 1 (Homo sapiens) (P07203 whole entry, looked up): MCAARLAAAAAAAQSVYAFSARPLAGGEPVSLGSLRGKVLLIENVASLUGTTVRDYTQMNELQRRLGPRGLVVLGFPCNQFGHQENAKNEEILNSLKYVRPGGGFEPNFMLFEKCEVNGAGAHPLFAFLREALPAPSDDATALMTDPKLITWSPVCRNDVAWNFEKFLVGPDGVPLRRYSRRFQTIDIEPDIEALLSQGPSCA
Method in brief: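 10 nM GPX1 + cpd, 30 min RT; start w/ 1 mM GSH, 0.5 mM cumene hydroperoxide, 0.5 mM NADPH, 100 nM GR, 0.01% BSA; buffer 50 mM Tris-HCl pH 7.5, 2 mM EDTA, 150 mM NaCl; Fl 340/450, 0 & 15 min.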

[7] = molecular target: Phospholipid hydroperoxide glutathione peroxidase GPX4 (Homo sapiens) (UniProt P36969); test: Primary qHTS Assay for Inhibitors of Recombinant Selenoprotein Glutathione Peroxidase 4 (GPX4) (AID 1845192; active = well fitted curve in the direction sought with a large enough effect; an effect the other way counts as inactive or inconclusive; note: nearly all actives have a fitted effect of over 65% in size)
Chain of Phospholipid hydroperoxide glutathione peroxidase GPX4 (Homo sapiens) (P36969 whole entry, looked up): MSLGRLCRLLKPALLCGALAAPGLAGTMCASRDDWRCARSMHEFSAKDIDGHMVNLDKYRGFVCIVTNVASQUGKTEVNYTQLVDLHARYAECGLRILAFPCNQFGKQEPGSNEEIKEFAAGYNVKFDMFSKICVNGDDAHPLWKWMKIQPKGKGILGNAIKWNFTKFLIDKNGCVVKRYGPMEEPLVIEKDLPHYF
Method in brief: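 NADPH consumption, followed by fluorescence at 340/450 nm between 0 and 15 min, reports GPX4 activity via coupled glutathione reductase (100 nM). Enzyme 200 nM was pre-exposed to compound 30 min; 0.5 mM cumene hydroperoxide and 1 mM GSH served as substrates.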

[8] = Confirmatory qHTS for VERO E6 Cytotoxicity Assay: Counterscreen for SARS-CoV-2 CPE Assay (AID 1508605); note: nearly all actives have a fitted effect of over 60% in size
[9] = Primary qHTS to identify inhibitors of SARS-CoV-2 cell entry (AID 1645846); details: SARS-CoV-2 pseudovirus cell entry assay, luminescence; activity change, negative = inhibition: at 57.1 µM (top of the series) unless noted; note: nearly all actives have a fitted effect of over 45% in size; note: potency is the fitted concentration of half-maximal effect
Method in brief: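 HEK293 cells stably expressing human ACE2, pre-treated 1 h with compound, then infected with MLV particles pseudotyped with Wuhan-Hu-1 spike (C-terminal 19-aa truncation). Luciferase luminescence after 48 h at 37 °C, normalised to spike PP and bald PP.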

[10] = Confirmatory qHTS to identify inhibitors of SARS-CoV-2 cell entry (AID 1645844); note: potency is the fitted concentration of half-maximal effect; nearly all actives have a fitted effect of over 45% in size
Method in brief: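 Luminescence from a luciferase reporter, read 48 hr after pseudotyped-particle addition, gives entry signal, normalised to spike-bearing PP wells and bald PP lacking fusion protein wells. Cells are Expi293F stably expressing human ACE2, compound-pretreated 1 hr.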

[11] = VSVG counterscreen qHTS to identify inhibitors of SARS-CoV-2 cell entry (AID 1645847); note: nearly all actives have a fitted effect of over 65% in size
Method in brief: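 HEK293-ACE2 cells (Expi293F, human ACE2) pretreated 1 h with compound, then infected with MLV-based VSV-G pseudotyped particles for 48 h at 37 C; luciferase luminescence normalized to VSV-G PP and bald PP wells.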

For Cc1cc(C#N)cc(C)c1Oc1nc(Nc2ccc(C#N)cc2)nc(N)c1Br, the Potency [1] was “inactive” and the Potency [2] was “inactive”.
For CCCCCCCC/C=C/CCCCCCCC(=O)O, the Potency [1] was “inactive”, the Potency [3] was “inactive” and the Potency [2] was “inactive”. For the same compound, the Potency [4] was “inactive” and the Potency [5] was “inactive”.
With Cc1nn(C)c2c1C(c1ccccc1F)=NCC(=O)N2C the Potency [1] was “inactive”, the Potency [3] was 22.4 µM (active) and the Potency [2] was “inactive”. For the same compound, the Potency [4] was “inactive”, the Potency [6] was “inactive” and the Potency [7] was “inactive”.
For O=c1ccc2ccc(OCCCCN3CCN(c4cccc5sccc45)CC3)cc2[nH]1, the Potency [1] was “inactive”, the Potency [2] was “inactive” and the Potency [8] was “inactive”.
In the case of CN1CCC2=C(C1)C(c1ccccc1)c1ccccc12 (centres undefined), the Potency [1] was “inactive”, the Potency [3] was “inactive” and the Potency [2] was “inactive”. The Potency [4] was “inactive”, the Potency [6] was “inactive” and the Potency [7] was “inactive”.
With OCCCNc1ccccc1 the Potency [1] was “inactive”, the Potency [3] was “inactive” and the Potency [2] was “inactive”. The activity change, negative = inhibition [9] was -22.3%.
With O=NCc1ccc([N+](=O)[O-])o1 the Potency [1] was “inactive” and the Potency [2] was “inactive”.
In the case of C=C1/C(=C/C=C2\CCC[C@]3(C)[C@@H]([C@H](C)CC[C@@H](O)C(C)C)CC[C@@H]23)C[C@@H](O)C[C@@H]1O, the Potency [1] was “inactive” and the Potency [2] was “inactive”.
In the case of C[N+]1(CC2CC2)CC[C@]23c4c5ccc(O)c4O[C@H]2C(=O)CC[C@@]3(O)[C@H]1C5 (some centres undefined), the Potency [1] was “inactive”, the Potency [3] was “inactive” and the Potency [2] was “inactive”. For the same compound, the Potency [4] was “inactive”, the Potency [6] was “inactive” and the Potency [7] was “inactive”.
With CCOC(=O)c1c[nH]c2cc(OCC(C)C)c(OCC(C)C)cc2c1=O the Potency [1] was “inactive”, the Potency [3] was “inactive” and the Potency [4] was “inactive”. For the same compound, the activity change, negative = inhibition [9] was -18.7%.
For CCCN1C[C@H](C)[C@@H](O)[C@](C)(O)[C@@H](CC)OC(=O)[C@H](C)[C@@H](O[C@H]2C[C@@](C)(OC)[C@@H](O)[C@H](C)O2)C(C)[C@@H](O[C@@H]2O[C@H](C)C[C@H](N(C)C)[C@H]2O)[C@](C)(O)C[C@H]1C (some centres undefined), the Potency [1] was “inactive”, the Potency [2] was “inactive” and the Potency [10] was 21.5 µM (active). The Potency [4] was “inactive”, the Potency [9] was 11.2 µM (active) and the Potency [11] was “inactive”.
In the case of N=C(N)c1ccc(OCCCOc2ccc(C(=N)N)cc2Br)c(Br)c1, the Potency [1] was “inactive” and the Potency [2] was “inactive”.
In the case of CCOC(=O)N[C@@H]1CC[C@@H]2[C@@H](C1)C[C@H]1C(=O)O[C@H](C)C1[C@H]2/C=C/c1ccc(-c2cccc(F)c2)cn1 (some centres undefined), the Potency [1] was “inactive”, the Potency [2] was “inactive” and the Potency [8] was “inactive”. For the same compound, the Potency [10] was 7.64 µM (active) and the Potency [4] was “inactive”.
With c1ccc(CCNCc2ccccc2)cc1 the Potency [1] was “inactive”, the Potency [3] was “inactive” and the Potency [2] was “inactive”. The Potency [6] was “inactive” and the Potency [7] was “inactive”.
In the case of C=C[C@]1(C)C[C@@H](OC(=O)CSC2C[C@H]3CC[C@@H](C2)N3C)C2(C)[C@H](C)CCC3(CCC(=O)[C@H]32)[C@@H](C)[C@@H]1O (some centres undefined), the Potency [1] was “inactive” and the Potency [2] was “inactive”.
In the case of CCC(=O)O[C@@H]1[C@@H](C)O[C@@H](O[C@H]2[C@H](N(C)C)[C@@H](O)[C@H](O[C@H]3[C@@H](CC=O)C[C@@H](C)[C@@H](OC(C)=O)/C=C/C=C/C[C@@H](C)OC(=O)C[C@@H](OC(=O)CC)[C@@H]3OC)O[C@@H]2C)C[C@]1(C)OC(C)=O, the Potency [1] was “inactive”, the Potency [3] was “inactive” and the Potency [2] was “inactive”. The activity change, negative = inhibition [9] was -16.2%.
